Results on 103 compounds are retold here after PubChem BioAssay.

Values without a mark were called inactive. No rule for the calls is given here.

The assay deals with Pantothenate synthetase (Mycobacterium tuberculosis (strain ATCC 25618 / H37Rv)) (UniProt P9WIL5). Kind of assay: Recombinant Mtb pantothenate synthetase (PanC) inhibitors, coupled enzyme, confirmatory (AID 375).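 Also: 0% = full reaction with vehicle and 100% = no enzyme background.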 The note with it: coupled enzyme assay; at 10 µM, stronger effect = higher value.
Pantothenate synthetase (Mycobacterium tuberculosis (strain ATCC 25618 / H37Rv)), sequence (P9WIL5 whole entry, looked up): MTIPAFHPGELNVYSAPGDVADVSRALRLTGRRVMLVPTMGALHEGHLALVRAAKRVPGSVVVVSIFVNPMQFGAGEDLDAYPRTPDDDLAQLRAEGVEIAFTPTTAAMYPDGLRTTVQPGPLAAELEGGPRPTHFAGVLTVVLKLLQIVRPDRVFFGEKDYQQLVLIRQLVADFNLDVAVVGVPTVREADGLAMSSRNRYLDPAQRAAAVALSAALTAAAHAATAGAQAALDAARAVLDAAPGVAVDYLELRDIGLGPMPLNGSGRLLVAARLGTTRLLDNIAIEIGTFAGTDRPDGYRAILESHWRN

In general, inhibition refers to the relative decrease from the control value, in per cent.

In the case of `CCC(C)(C(=O)NC1CCCCC1)N(Cc1ccco1)C(=O)c1cnccn1` (stereo not drawn), the inhibition is 3%. Next, `Cc1cc(C)nc(SCCS(=O)Cc2ccc(Cl)cc2)n1` (stereo not drawn): 0%. Under `CC1CC(C)CN(CCCNC(=O)COc2cc(=O)n(C)c3ccccc23)C1` (stereo not drawn) stands 0%; under `COc1ccc(OC)c(N2Cc3cc(C)c(C)cc3C2)c1`, 3%; under `O=C(Nc1ccc2nc(-c3cccs3)[nH]c2c1)c1ccco1`, 0%. For the compound `c1ccc(-c2cnc(CSc3ncnc4sccc34)o2)cc1`, the inhibition was 0%. Next, `CCOc1ccccc1NC(=O)N1CCCC1C(=O)Nc1nnc(CC)s1` (stereo not drawn): 0%; `O=C(Cn1nnc(-c2ccccc2)n1)Nc1ccccc1N1CCOCC1`: 0%; `C=CCNC(=O)c1cccc(Br)c1`: 8%. `CN(CC(O)COc1ccc(OCC(O)CN(C)C2CCCCC2)cc1)C1CCCCC1` (stereo not drawn): the inhibition is 4%. For `C=CCn1c(SCc2cccc(C#N)c2)nnc1-c1ccccc1O`, the inhibition was 0%.

In the case of `Cc1nc(CNS(=O)(=O)c2cccc(F)c2)cs1`, the inhibition was 0%.

Consider `O=C(Nc1ccccc1C(F)(F)F)c1cc(S(=O)(=O)N2CCOCC2)ccc1F`, for which the inhibition is 0%. Under `Cn1cnc(S(=O)(=O)Nc2ccc(C(F)(F)F)cc2)c1` stands 0%; under `CN1C(=O)C(CC(=O)N2CCN(C(c3ccccc3)c3ccccc3)CC2)N(C)C1=O` (stereo not drawn), 0%.

`O=C(CN1C(=O)C2CC=C(Cl)CC2C1=O)Nc1ccc(C(=O)O)cc1` (stereo not drawn): the inhibition is 0%.

Regarding `Cc1ccc(-c2[nH]nc3c2C(c2ccoc2)C(C#N)=C(N)O3)cc1C` (stereo not drawn), the inhibition is 0%. With `C[C@]12CC[C@@H]3c4ccc(O)cc4CC[C@H]3[C@@H]1CC[C@@H]2OC(=O)CCC(=O)O`, the inhibition is 8%. Next, `Cc1ccc(OCC(=O)NCCN2CCCC2)cc1`: 0%; `CCOC(=O)Cc1csc(NC(=O)CSc2nnc(C3CC3)n2C)n1`: 3%.

For the compound `CSc1nnc(-c2ccccc2)n1C`, the inhibition is 7%.

As for `Cc1ccc2c(C(=O)CN3CCSCC3)c(C)[nH]c2c1`, the inhibition is 0%. Under `COc1ccc(-c2noc(CCC(=O)Nc3nc4ccccc4s3)n2)cc1` stands 0%; under `CC(Oc1ccccc1)C(=O)NC1CC(C)(C)NC(C)(C)C1` (stereo not drawn), 0%; under `Cc1cc(C)c(S(=O)(=O)N(C)CC(N)=O)c(C)c1`, 0%. With `COc1ccc(CN(C(=O)CNC(=O)c2ccco2)C(C(=O)NC2CCCC2)c2ccco2)cc1` (stereo not drawn), the inhibition was 5%. `O=C(CCCn1c(=O)c2sccc2n(Cc2ccc(F)cc2)c1=O)NCc1ccco1`: the inhibition is 1%. Under `Cc1ccc(/C(O)=C2\C(=O)C(=O)N(CCCN(C)C)C2c2ccccn2)cc1` (stereo not drawn) stands 1%; under `C#CCN(C)Cc1ccccc1`, 3%; under `CC(NCc1ccco1)C(=O)N1CCc2ccccc2C1` (stereo not drawn), 5%. With `O=C(Cn1nc(C(F)(F)F)c2c1CCCC2)NCCN1CCOCC1`, the inhibition is 5%. Next, `CC(=O)c1ccccc1OCCn1nnc(-c2ccc(C)cc2)n1`: 0%. Next, `Cc1cc(C)c2c(CC(=O)NCc3ccco3)coc2c1`: 0%; `CCOC(=O)C1CCN(c2c(NC3CCCc4ccccc43)c(=O)c2=O)CC1` (stereo not drawn): 2%. Under `CC(=O)Nc1ccc(OC(=O)c2cccs2)cc1` stands 0%; under `COc1ccc(C(=O)N2CCN(C3CCCCC3)CC2)c(OC)c1`, 0%; under `c1ccc(-c2nc3nonc3c3nc4ccccc4n23)cc1`, 2%. As to `COc1ccccc1N(CN1CCCC1=O)C(=O)c1c(F)cccc1Cl`, the inhibition was 0%. For the compound `CCc1ccc2c(CN(CC)Cc3nc4ccccc4c(=O)[nH]3)cc(=O)oc2c1`, the inhibition is 0%. For the compound `O=C(/C=N/O)Nc1cccnc1`, the inhibition was 0%. Under `CCOC(=O)c1cnn(-c2cc(C)nc3c(-c4ccccc4)c(C)nn23)c1N` stands 6%; under `COc1cccc(Oc2cn[nH]c2-c2ccc(O)cc2O)c1`, 0%. Next, `NC1=NC(c2ccc(Cl)cc2)n2c(nc3ccccc32)N1` (stereo not drawn): 0%; `COC(=O)c1sc2ccccc2c1NC(=O)c1cccs1`: 2%. Next, `Oc1c(Cl)cc(Cl)c2c1NCCC2`: 1%; `COc1ccc(C(N)=O)cc1N`: 0%; `C=CCOc1ccc(/C(O)=C2\C(=O)C(=O)N(CCOC)C2c2cccnc2)cc1` (stereo not drawn): 0%. As for `COc1ccc2[nH]c(=O)c(CN(Cc3cccs3)Cc3nnnn3C(C)(C)C)cc2c1`, the inhibition was 0%. Turning to `O=C(CCn1c(=O)oc2ccccc21)N1CCN(c2ccccc2Cl)CC1`, the inhibition was 0%. Next, `COc1ccc(C)cc1NC(=O)CCN1CCCC1`: 0%. As for `CCOC(=O)c1ccccc1NC(=O)c1c(O)c2ccccc2n(CC)c1=O`, the inhibition was 0%. Under `CCOC(=O)c1cccc(NC(=O)CCn2nnc3ccccc32)c1` stands 0%; under `CCN1CCN(C(CNC(=O)c2ccc3c(c2)OCO3)c2cccnc2)CC1` (stereo not drawn), 0%; under `Cc1[nH]c(C(=O)N2CCCCC2)c(C)c1C(=O)NC1CCCCC1`, 4%. Next, `Cc1nnc(SCCn2c(N3CCC(Cc4ccccc4)CC3)nc3c2c(=O)[nH]c(=O)n3C)s1`: 2%.

Take `CCc1cccc2c(=O)c(C(=O)NCCN3CCOCC3)c[nH]c12`: the inhibition was 10%. As to `O=C(O)CCN1C(=O)c2ccccc2C1=O`, the inhibition was 6%. Under `CCOC(=O)CNC(=O)CSc1nc(N(C)C)nc(N2CCOCC2)n1` stands 6%.

Consider `Cc1ccc(C)c(S(=O)(=O)NCc2ccc(C(=O)N3CCN(C)CC3)cc2)c1`, for which the inhibition is 0%. Under `CCCNCC(O)COc1ccccc1C(=O)CCc1ccccc1` (stereo not drawn) stands 0%.

Take `C/C=C(/C(=C/C)c1ccc(O)cc1)c1ccc(O)cc1`: the inhibition was 0%. With `CCN(CC)C(=O)C1=C(C)NC(=O)NC1c1c(F)cccc1Cl` (stereo not drawn), the inhibition was 0%. Under `CCc1ccccc1N1CC23C=CC(O2)C(C(=O)O)C3C1=O` (stereo not drawn) stands 0%; under `Cc1c(Br)c(C(F)(F)F)nn1CC(=O)NCCN1CCOCC1`, 0%; under `CN(C)CCOC(C)(c1ccccc1)c1ccccn1` (stereo not drawn), 0%. For the compound `NC(=O)c1cccc(S(=O)(=O)N2CCCCC2)c1`, the inhibition is 0%. For the compound `COc1ccc(C2CC(c3ccc(Cl)cc3Cl)n3nc(N)nc3N2)cc1` (stereo not drawn), the inhibition is 0%. `CC(C)(C)n1cnc2cc(NS(=O)(=O)c3ccc(Br)cc3)ccc21`: the inhibition was 7%.

As to `Cc1ccc(-c2c3c(=O)n(C)c(=O)n(C)c3cn2CCCN2CCOCC2)cc1`, the inhibition was 9%. As to `Cn1c(=O)c2c(nc(NCCNC(=O)c3ccco3)n2Cc2ccccc2Cl)n(C)c1=O`, the inhibition was 0%. Next, `COc1ccc(S(=O)(=O)NCC(=O)N(CC(=O)NCC2CCCO2)c2ccccc2C)cc1` (stereo not drawn): 8%; `C=CCn1c(COc2ccccc2)nnc1SCC(=O)C(C)(C)C`: 0%; `O=C(Nc1nnc(N2CCCCCC2)s1)c1cc(-c2ccc(Br)cc2)on1`: 12%.

For `COc1cc2c3c(c1)/C(=C1/SC(NC(C)=O)=NC1=O)C(=O)N3C(C)(C)C=C2C`, the inhibition was 0%. Next, `CCC(=O)N1CCCc2cc(S(=O)(=O)N3CCCc4ccccc43)ccc21`: 4%. Turning to `CCOC(=O)c1cc2n(n1)C(C(F)(F)C(F)(F)F)CC(C)N2` (stereo not drawn), the inhibition was 1%. Under `COc1ccccc1CN1CC(C(=O)NCc2cccnc2)CC1=O` (stereo not drawn) stands 2%; under `O=C1CC2CS(=O)(=O)CC2N1c1ccc(Oc2ccccc2)cc1` (stereo not drawn), 0%; under `COC(=O)c1c(N)sc(C(=O)N2CCOCC2)c1C`, 0%. Take `COC(=O)COc1cccc(NC(=O)COc2ccccc2)c1`: the inhibition was 2%.

In the case of `COc1ccc(N2CCN(Cc3nc4c(c(=O)[nH]c(=O)n4C)n3CC(C)=O)CC2)cc1`, the inhibition is 0%. Next, `O=C(O)[C@@H]1CCCN1c1ncnc2sc3c(c12)CCC3`: 6%. With `Cc1cc(NC(=O)c2cccc(S(=O)(=O)N3CC(c4ccccc4)CC3=O)c2)no1` (stereo not drawn), the inhibition is 2%.

`C=CCN1C(=O)C2(c3ccccc31)C1CCCC=C1C(C#N)=C(N)C2(C#N)C#N` (stereo not drawn): the inhibition is 0%.

Turning to `CCCc1nnc2n1N=C(c1ccc(-c3cc(Cl)ccc3Cl)o1)CS2`, the inhibition was 0%. In the case of `O=C(Nc1ccc(N2CCOCC2)cc1)c1cccc(S(=O)(=O)N2CCCC2)c1`, the inhibition was 0%.

Consider `NCCN1CCN(CCN)CC1`, for which the inhibition is 0%.

For the compound `CCOC(=O)CSc1nn(C)c(=S)s1`, the inhibition was 6%. In the case of `O=c1[nH]c(N2CCc3ccccc32)nc2c1CCCC2`, the inhibition was 0%. On to `O=C(c1ccc(Cl)cc1)N1CCCOC1`, for which the inhibition is 4%. Under `COCCCn1c2nc3ccccc3nc2c2c(=O)n(-c3ccccc3OC)cnc21` stands 11%; under `COCC(=O)N(Cc1ccccc1)c1ccccn1`, 4%. Next, `NC(=O)C1(N2CCCCC2)CCN(CC(=O)Nc2cc(Cl)ccc2Cl)CC1`: 3%; `O=C1CC(c2ccco2)CC(O)=C1C=NCC1NCCc2ccccc21` (stereo not drawn): 0%. Next, `COc1ccc(NC(=O)CSc2nc3c(c(=O)n2-c2ccc(F)cc2)SCC3)cc1`: 0%; `COC(=O)c1cn(NC(=O)C2CCCO2)c(=O)c2ccccc12` (stereo not drawn): 0%; `CCCCOc1ccc(-c2nnn(C(C)(C)C(=O)OC)n2)cc1`: 5%. For the compound `CC12CCC(C(=O)N3CCCCC3)(CC1=O)C2(C)C` (stereo not drawn), the inhibition is 0%. Next, `CC(C)C(NC(=O)c1ccccc1NC(=O)c1ccco1)C(=O)O` (stereo not drawn): 4%; `CSc1n[nH]c(NCc2ccccc2)n1`: 6%.

On to `COCc1cc(C)nc(Nc2ccc(C)cc2C)c1C#N`, for which the inhibition is 0%.

`O=C(/C=N/O)NCc1ccncc1`: the inhibition was 1%. In the case of `CC(=O)OC1c2ccccc2C(=O)N1c1ccccc1C` (stereo not drawn), the inhibition was 1%.
